Screens deposited in PubChem BioAssay by Columbia University Molecular Screening Center.
IL1B NFkB inh: blocks IL-1B driven NFkB nuclear translocation in HUVEC cells | HUVEC IL-1B NFkB p65 nuclear translocation imaging | inhibition, % at 2 µM | 94,000 compounds, 0.43% hits | AID 796;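 active = inhibition above about 30% together with a positive call from visual inspection of the well image, limit read from the data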;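 note: nuclear over cytoplasmic p65 intensity ratio measured by imaging; 0% = IL-1B stimulated DMSO wells and 100% = unstimulated DMSO wells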
TNFa cytotox: HUVEC cytotoxicity counter-screen, TNF alpha stimulated; AID 848; HUVEC TNFalpha-stimulated, Hoechst cell count, imaging; 93,000 compounds, 0.17% hits; cell count reduction, % at 2 µM;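 active = cell count reduction exceeding the screen mean by over 5 SD, scaled to untreated wells per plate, cut at about 78% in these data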;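 note: cells counted after 24 h of TNF alpha exposure following the 1 h pretreatment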
cytoskel mod: cytoskeleton assembly modification; HUVEC TNFa F-actin phalloidin imaging, high content; inhibition, % at 2 µM; 91,000 compounds, 0.18% hits;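 active = inhibition above the batch mean plus 3 SD and confirmed as a hit by visual image inspection, cut at about 30% in these data, passing the limit was not always enough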
IL1B cytotox: toxic to HUVEC cells under IL-1B stimulation. HUVEC cell count loss, Hoechst imaging, IL-1B stimulated. cell count reduction, % at 2 µM. 94,000 compounds, 0.41% hits. AID 845;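 active = cell count reduction more than 3 SD above the screen-wide mean, cut at about 70% in these data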;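 note: normalized per plate to untreated control cells as the no-loss baseline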
IL1B NFkB pot: enhances IL-1B driven NFkB nuclear translocation; HUVEC IL-1B NFkB p65 nuclear translocation imaging; activation, % at 2 µM; 94,000 compounds, 0.3% hits; AID 819;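 active = activation above 40%, about the mean plus 3 SD, also judged a hit on visual image review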;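 note: percent activation is computed from the nuclear over cytoplasmic p65 intensity ratio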
VCAM1 TNFa inh: reduces TNF alpha induced VCAM1 expression in HUVEC; HUVEC TNFa-induced VCAM-1 immunofluorescence, high-content imaging; inhibition, % at 2 µM; AID 802; 95,000 compounds, 0.48% hits;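 active = inhibition above the batch mean plus 3 SD, with images confirmed as a hit by eye, cut at about 37% in these data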;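 note: 0% = TNF-stimulated DMSO wells and 100% = unstimulated control wells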
* hit, by the source's call; / = no result given. An excerpt weighted towards active compounds, which were near 1.6% of everything screened.

SMILES	IL1B NFkB inh	TNFa cytotox	cytoskel mod	IL1B cytotox	IL1B NFkB pot	VCAM1 TNFa inh
CC(OC(=O)c1nsc(Cl)c1Cl)C(=O)NC(C)(C)C (stereo not drawn)	2.6	-4.8	-26.6	-4.5	-2.6	7.3
O=C(C1CCC1)N1CCc2cc(S(=O)(=O)Nc3ccc4c(c3)OCCO4)ccc21	12.6	62.7	-33.9	-7.5	-12.6	83.0*
COc1ccc(CS(=O)(=O)/C(Cl)=C(/Cl)C(=O)Nc2ccc(OC)nc2)cc1	/	13.7	5.3	/	/	41.8*
CCCN(Cc1cc2cccc(C)c2[nH]c1=O)C(=O)c1cccc(OC)c1	94.8*	-5.7	2.4	91.7*	-94.8	18.0
Cc1ccc(S(=O)(=O)N2CCSC2)cc1C	7.3	6.2	10.3	20.2	-7.3	9.9
O=C(CSc1nnc(Cc2cc(=O)[nH]c(=O)[nH]2)n1-c1ccccc1)NCC1CCCO1 (stereo not drawn)	14.7	-25.1	7.5	92.8*	-14.7	14.7
CSc1nc2ccccc2n1CC(=O)Nc1cc(C(F)(F)F)ccc1N1CCOCC1	-17.7	-7.0	3.3	-95.6	17.7	-11.4
Cc1nc(NC(=O)CSc2nc3cccnc3n2Cc2ccccc2)sc1C	-3.5	-24.7	3.2	0.3	3.5	-17.7
Clc1ccc(Cc2nc(-c3cccnc3)no2)cc1	4.6	-5.1	4.4	-42.2	-4.6	-5.1
Cn1c(Cn2nnc3ccccc32)nnc1SCC(N)=O	9.3	-31.3	37.6	-6.6	-9.3	4.4
CN(C)CCCOC(=O)c1cc2ccccc2o1	-8.8	/	2.7	18.2	8.8	/
O=C(O)CCS(=O)(=O)c1nc(-c2cccs2)cc(C(F)(F)F)n1	-4.6	-18.3	/	-8.8	4.6	-12.3
O=C1CC(C(=O)N2CCN(c3ccc(F)cc3)CC2)CN1CCc1ccccc1 (stereo not drawn)	-37.0	-11.0	-1.8	5.2	37.0	-14.9
Cc1cccc(NC(=S)NC2CC3CCCC(C2)N3CC(C)C)c1 (stereo not drawn)	-19.3	/	4.0	2.6	19.3	21.4
Cc1ccc(-n2ncc3c(N4CCN(c5ccccc5)CC4)ncnc32)c(C)c1	-0.6	/	5.0	5.5	0.6	95.6*
CC1=C([N+](=O)[O-])C(c2ccccc2)C2=C(N1)c1ccccc1C2=O (stereo not drawn)	-9.4	46.6	9.3	-20.4	9.4	44.4*
Cc1ccc(C)c(NC(=S)N(CCc2nc3cc(C)c(C)cc3[nH]2)Cc2cccnc2)c1	6.9	-4.8	21.1	-28.8	-6.9	9.0
CCNc1c2c(nc3ccccc13)CC(C)(C)CC2=O	97.1*	-30.8	11.1	79.0*	-97.1	-1.9
Cn1nc(C(F)(F)F)c(/C=N/OC(=O)c2ccccc2Cl)c1SCc1ccccc1Cl	6.6	37.1	3.3	1.3	-6.6	0.8
CCc1ccc(NS(=O)(=O)c2cc(OC)ccc2OC)cc1	-4.3	80.8*	9.4	6.3	4.3	39.7
CC(C)CCN1CC(C(=O)N2CCN(c3ccc(F)cc3)CC2)CC1=O (stereo not drawn)	-15.1	-5.7	0.4	75.8*	15.1	12.9
Clc1ccc(OCCCNCc2ccccc2)c(Br)c1	40.0*	-2.0	-4.4	-16.4	-40.0	3.3
CC(=O)c1c(C(C)=O)c(C)n(NC(=O)c2cccnc2)c1C	-8.0	-26.8	-3.4	1.8	8.0	12.0
CC(C)c1ccc(C(=O)CC2(O)C(=O)N(CN3CCOCC3)c3ccccc32)cc1 (stereo not drawn)	-9.9	11.2	-57.4	26.1	9.9	-8.3
COc1ccc(CNC(=O)C(CCSC)NC(=O)c2ccco2)cc1 (stereo not drawn)	-1.7	5.3	-23.0	5.8	1.7	0.7
SMILES	IL1B NFkB inh	TNFa cytotox	cytoskel mod	IL1B cytotox	IL1B NFkB pot	VCAM1 TNFa inh
Cc1ccc(OCC(=O)N2CCCCC2)c(Br)c1	97.0*	-4.8	0.0	87.1*	-97.0	-3.9
CCC(=O)Nc1sc2c(c1C#N)CC(C)(C)NC2(C)C	-31.8	22.8	-26.8	-25.0	31.8	4.7
COC(=O)CSc1nnc(CNC(=O)c2cc(OC)c(OC)c(OC)c2)n1C	12.5	-13.9	7.7	78.4*	-12.5	1.1
COC(=O)c1cc(OC)c(OCc2cc(C(=O)OC)oc2C)c(OC)c1	25.5	-17.4	7.3	88.6*	-25.5	-53.0
CCOC(=O)C1CCCN(S(=O)(=O)c2ccc(OC)c3ccccc23)C1 (stereo not drawn)	-36.3	-14.7	6.1	-3.0	36.3	18.4
CS(=O)(=O)c1nc(-c2ccc(Br)cc2)cc(-c2ccccc2)c1C#N	-76.6	-1.3	18.9	26.3	76.6*	-4.2
O=C(Nc1ccccc1)N1CCn2c1nc1ccccc12	-0.1	10.0	-2.2	-8.3	0.1	15.9
CCOC(=O)c1cnn(-c2ccc(C)cc2)c1N	-0.4	-11.7	-25.9	-0.3	0.4	8.9
